The list is not random: actives were taken first. Their share in the collection is about 0.64%.
IL-2 act = activators of IL-2. AID 652025. activation, % (series mostly up to about 46 µM). 360,000 tested, 0.065% active. IL-2 activation reporter assay, cell-based qHTS; stimulated with anti-CD3/CD4/CD28 beads; in transgenic mouse T cells; in the data active = activation above about 50%; inconclusive = mostly about 30% to 49%; also: 0% is about no effect
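First, unstimulated transgenic mouse T cells were exposed to compound for 60 min. Next, anti-CD3/anti-CD4-coated beads with anti-CD28 were added. Finally, after 18 h at 37 degrees C, EGFP and DsRed were imaged.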
EPAC1 antagonist = EPAC1 (human) antagonism; Potency, µM (titrated, usually from 115 µM), for the others: top-dose activity change, negative = inhibition, most hits filed as inhibitors; 360,000 tested, 0.14% active; EPAC1 GEF assay, Rap1b-BODIPY-GDP exchange fluorescence; O95398; AID 720709;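 also: potency is read from the fitted curve at half-maximal effect; plate controls were vehicle for no effect and positive control for full effect; nearly all actives have a fitted effect of over 50% in size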
Target sequence (O95398 whole entry, looked up): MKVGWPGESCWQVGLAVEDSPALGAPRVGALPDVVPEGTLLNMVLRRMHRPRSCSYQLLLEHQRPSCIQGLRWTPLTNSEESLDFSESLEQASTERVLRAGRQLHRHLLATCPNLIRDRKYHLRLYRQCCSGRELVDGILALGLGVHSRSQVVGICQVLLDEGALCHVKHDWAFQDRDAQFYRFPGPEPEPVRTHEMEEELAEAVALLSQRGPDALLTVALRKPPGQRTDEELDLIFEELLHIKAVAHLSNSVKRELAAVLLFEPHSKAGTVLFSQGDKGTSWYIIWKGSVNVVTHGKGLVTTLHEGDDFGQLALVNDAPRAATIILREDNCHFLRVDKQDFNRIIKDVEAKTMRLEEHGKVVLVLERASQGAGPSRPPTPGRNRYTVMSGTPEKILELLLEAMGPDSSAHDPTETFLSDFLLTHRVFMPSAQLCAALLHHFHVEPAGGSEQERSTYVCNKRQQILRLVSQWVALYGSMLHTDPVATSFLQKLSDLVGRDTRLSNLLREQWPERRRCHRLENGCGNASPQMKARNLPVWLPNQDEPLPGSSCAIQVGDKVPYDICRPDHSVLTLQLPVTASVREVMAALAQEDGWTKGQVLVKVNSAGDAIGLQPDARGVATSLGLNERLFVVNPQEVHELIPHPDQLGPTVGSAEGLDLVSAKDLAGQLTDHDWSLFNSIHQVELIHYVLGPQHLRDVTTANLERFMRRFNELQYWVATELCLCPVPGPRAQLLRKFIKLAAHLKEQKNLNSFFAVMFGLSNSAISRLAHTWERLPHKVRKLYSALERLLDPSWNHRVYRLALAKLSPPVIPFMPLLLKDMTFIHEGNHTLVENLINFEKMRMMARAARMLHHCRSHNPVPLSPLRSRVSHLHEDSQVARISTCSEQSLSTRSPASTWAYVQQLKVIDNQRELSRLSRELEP
PKM2 act = PKM2 (human) enzyme activation. purified PKM2, Kinase-Glo ATP luminescence, activation; response scale: 0% is enzyme alone, no compound. Potency, µM (doses to about 57.5 µM), inactives show at the highest dose activation, most hits filed as activators. 260,000 tested, 0.34% active. AID 1631; also: potency is read from the fitted curve at half-maximal effect; % is scaled to controls: 0 for no effect and ±100 for the full control effect; nearly all actives have a fitted effect of over 55% in size
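Kinase-Glo luminescence reports ATP generated from ADP (0.1 mM) and PEP (0.5 mM) by purified hPK-M2 after 1 h at room temperature, pH 7.2 imidazole buffer; intermediate enzyme activity allows detecting inhibitors and activators.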
EPAC1 agonist = agonists of human EPAC1; O95398; EPAC1 agonist qHTS, biochemical assay; response scale: 100% = response to 6.5 mM cAMP; Potency, µM (series often up to 154 µM), for the others: at the highest dose activation, usual class: activators; 360,000 tested, 0.073% active; also: potency is read from the fitted curve at half-maximal effect; nearly all actives have a fitted effect of over 60% in size
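Nucleotide exchange assay: 100 nM EPAC1 with 250 nM Rap1B loaded with BODIPY-GDP and 50 uM GDP, room temperature. Fluorescence (480/540 nm) read every 5 min for 30 min; signal change normalized to 6.5 mM cAMP as full agonist.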
EPAC2 antag = EPAC2 (human) antagonism; 360,000 tested, 0.18% active; AID 720708; Q8WZA2; EPAC2 GEF exchange of Rap1B-BODIPY-GDP, fluorescence; Potency, µM (top dose mostly 114 µM), for the others: at the top dose activity, negative = inhibition, usual class: inhibitors; also: potency is read from the fitted curve at half-maximal effect; % is scaled to controls: 0 for no effect and ±100 for the full control effect; nearly all actives have a fitted effect of over 45% in size
EPAC2 ag = activates human EPAC2 exchange factor | Q8WZA2 | EPAC2 activation, biochemical qHTS; response scale: 100% = 6.5 mM cAMP response | Potency, µM (top dose mostly 154 µM), without a hit: at the top dose activation, usual class: activators | 360,000 tested, 0.079% active; also: potency is read from the fitted curve at half-maximal effect; nearly all actives have a fitted effect of over 50% in size
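Exchange assay: 100 nM EPAC2 with 250 nM Rap1B-BODIPY-GDP and 50 uM GDP. Fluorescence (ex 480/em 540 nm) read every 5 min for 30 min at room temperature. Data normalized to 6.5 mM cAMP as agonist control.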
Starred values were filed as active, the others as inactive; ? = inconclusive; . = not tested or not shown; [ ] = another dose, or the depositor's remark. Unless noted, calls follow the shape of the dose curve; as a rule, active = well fitted curve in the direction sought with a large enough effect; inconclusive = small, poorly fitted or top-dose-only effect, or another doubt; inactive = no such curve, though single readings can be large; an effect the other way counts as inactive or inconclusive.

SMILES	IL-2 act	EPAC1 antagonist	PKM2 act	EPAC1 agonist	EPAC2 antag	EPAC2 ag
Cc1ccc2nc(/C(C#N)=C\c3ccc([N+](=O)[O-])o3)[nH]c2c1	9	10%	-5%	-7%	19%	3%
COc1cc(C2C(C#N)=C(N)OC3=C2C(=O)CC(C)(C)C3)cc2c1OCO2 (configuration not stated)	-1	-28%	.	2%	-1%	6%
CCN(CC(=O)Nc1ccc2c(c1)OCCO2)C(=O)C(C)Oc1ccc(F)cc1 (configuration not stated)	-3	-2%	.	11%	6%	-2%
O=C(O)c1ccccc1-c1c2cc(I)c(=O)c(I)c-2oc2c(I)c(O)c(I)cc12	0	129%	.	28µM*	169%	100µM*
O=C(Cc1ccc(Cl)cc1)Nc1cccc(C(=O)Nc2ccccc2C(=O)O)c1	2	100µM*	.	-11%	-1%	3%
CN1CCC(C)(C(=O)Nc2cccc(Oc3ccccc3)c2)C1 (configuration not stated)	0	11%	.	-14%	22%	3%
CCOC(=O)COc1ccc(Br)cc1/C=C\c1[nH]c(=O)[nH]c(=O)c1[N+](=O)[O-]	0	?	-3%	-13%	14%	-6%
Cc1ccc(-n2nc(C)c(Sc3ccccc3[N+](=O)[O-])c2N)cc1	-2	-2%	6%	7%	0%	16%
COc1ccc(/C(O)=C/c2nc3ccccc3n(-c3ccccc3)c2=O)cc1	1	25%	3%	1%	104%[57.1 µM]	89µM*
CC(/C=C1\SC(=S)N(CCC(=O)Nc2cccc(C(=O)O)c2)C1=O)=C\c1ccccc1	0	79µM*	.	28%	?	6%
O=S(=O)(c1ccc2c(c1)OCCO2)N1CCN(Cc2ccc3c(c2)OCO3)CC1	-2	?	3.5µM*	0%	-1%[57.1 µM]	9%
C=CCn1c(SCC(=O)N2CCOCC2)nc2ccccc2c1=O	-2	6%	.	-9%	2%	2%
CCc1cccc2cc3c(N)c(C(=O)Nc4ccc(S(=O)(=O)N5CCCC5)cc4)sc3nc12	9	50µM*	-2%	-324%	56µM*	-100%
CCOC(=S)SCc1cn2ccc(C)cc2n1	-1	35%	7.9µM*	-2%	-3%	0%
CC1=Nc2ccccc2/C1=C/c1sc(=S)n(-c2cccc(C(=O)O)c2)c1O	20	56µM*	0%	-14%	?	4%
O=C1/C(=C/C=C/c2ccco2)SC(=S)N1NS(=O)(=O)c1ccccc1	4	100µM*	23%	6%	?	-1%
CCOC(=O)[C@H]1[C@H]2COc3ccc(OC)cc3[C@@H]2N2C(=O)[C@H](C)NC(=O)[C@@]12C	0	?	.	0%	-1%	3%
CCOC(=O)c1c(-n2cnnn2)sc2c1CCCC2	1	-8%	3%	15%	4%	1%
C=CCOC(=O)C1=C(C)NC(C)=C(C(=O)OCC=C)C1c1ccco1	-1	-14%	-6%	0%	45µM*	2%
O=c1cc(CN2CCN(c3ccccc3F)CC2)c2ccccc2o1	-1	-10%	.	-1%	6%	4%
Cc1ccc(S(=O)(=O)N2C[C@H]3C(=O)C[C@@H](c4ccc(Cl)cc4)N(S(=O)(=O)c4ccccc4C)[C@H]3C[C@H]2c2cccc(Cl)c2)cc1	-3	-4%	.	-2%	3%	14%
COc1cccc2c1C(=O)c1c(O)c3c(c(O)c1C2=O)CC(O)(C(C)=O)CC3OC1CC(N(C)C)C(O)C(C)O1 (configuration not stated)	-8	28%	.	89µM*	21%	9%
Cc1[nH][nH]c(=O)c1C(c1c(C)[nH][nH]c1=O)c1cn(Cc2cccc3ccccc23)c2ccccc12	-1	89µM*	6%	16%	4%	6%
CCOc1cccc(C(=O)Nc2ccc3oc(Cc4ccc(Cl)cc4)nc3c2)c1	-1	-11%	2%	6%	-2%	7.9µM*
Cn1c2ccc(F)cc2c2nnc(SCC(=O)Nc3cccc(O)c3)nc21	1	-12%	0.32µM*	-9%	-4%	8%
SMILES	IL-2 act	EPAC1 antagonist	PKM2 act	EPAC1 agonist	EPAC2 antag	EPAC2 ag
O=C(NCCCN1CCC(Cc2ccccc2)CC1)c1ccc(CS(=O)c2ccccc2Cl)o1 (configuration not stated)	-2	10%	.	12%	22%	5%
CCc1cccc(NC(=O)COC(=O)/C=C/c2cccs2)c1	2	-15%	.	112µM*	4%	-2%
O=c1oc2ccc(NS(=O)(=O)c3cccc4cccnc34)cc2s1	-1	-6%	14µM*	12%	-6%	24%
CC(=O)Nc1ccc(NC(=O)C(C)OC(=O)/C(C#N)=C/c2ccc(N(C)C)cc2)cc1 (configuration not stated)	4	-17%	.	1%	14%	10%
COc1ccccc1/C=C1\SC(=S)N(NS(=O)(=O)c2ccc(C)cc2)C1=O	-1	79µM*	.	-4%	?	8%
CCN1CCN(C(C(=O)NC2CCCCC2)c2ccnc3ccccc23)CC1 (configuration not stated)	1	13%	.	-6%	2%	4%
COc1cc2c(cc1OC)[C@@H]1O[C@](c3ccsc3)(C2)Oc2cc(C)n(-c3ccccc3)c(=O)c21	.	.	-2%[11.5 µM]	.	.	.
C[C@H](NC(N)=O)C(=O)N1CCN(S(=O)(=O)c2ccc3ccccc3c2)CC1	1	-9%	?	4%	-6%	4%
CC1(C)c2ccccc2N2CC(=O)N(CC(N)=O)C21C (configuration not stated)	-2	5%	-2%	17%	-3%	4%
COc1cccc(C(=O)Nc2cc(C(=O)NCCc3ccccc3)ccc2Cl)c1	-1	1%	-4%	4%	1%	-3%
COc1ccc(C(=O)/C=C/C(=O)N(CC(=O)NC2CCCCC2)CC2CCCO2)c(O)c1 (configuration not stated)	-1	-12%	7.9µM*	-1%	-20%	-2%
CN(C)S(=O)(=O)c1ccc(N2CCCC2)c(C(=O)OCC(=O)N2CCN(c3ccccc3)CC2)c1	-4	-4%	.	4%	-2%	-3%
Cc1cc(SCC(=O)c2ccc(O)c(O)c2)nc2ccccc12	-2	28µM*	0%	13%	-30%	19%
CC(C)OC1(c2ccccc2)OC(=O)c2ccccc21 (configuration not stated)	-2	-16%	4%	-4%	35µM*	-11%
NC(=O)CC(NC(=O)c1ccccc1)c1ccc(NCc2ccccn2)c([N+](=O)[O-])c1 (configuration not stated)	1	-2%	-6%	-27%	10%	3%
CN(Cc1ccccc1)C(=O)c1ccc(NC(=O)Cc2cccc(NC(=O)C3CCCN(C(=O)C4CCC4)C3)c2)cc1 (configuration not stated)	-3	?	.	8%	9%	5%
O=C(OCCNc1ncc(C(F)(F)F)cc1Cl)c1ccc(S(=O)(=O)N2CCOCC2)cc1	3	-8%	20µM*	20%	-17%	9%
O=C(O)c1cccc(-n2c(/C=C/c3ccccc3)nc3ccccc3c2=O)c1	0	8%	.	-8%	3%	-5%
O=S(=O)(NCC1CCN(S(=O)(=O)c2ccccc2)CC1)c1ccccc1	-1	-5%	2.8µM*	2%	-14%	-6%

Screens as filed in PubChem.
